Experimental data published in ChEMBL document CHEMBL4513216, “Probing the Open Global Health Chemical Diversity Library for Multistage-Active Starting Points for Next-Generation Antimalarials” (ACS Infect Dis, 2020).
Among all 68,000 compounds or so, about 2,700 (4%) showed an effect of 50% or more. This excerpt belongs to a sample that is enriched for strong results.

System: Plasmodium berghei
Assay: Screen against P. berghei liver stage (PbLuc), transformed with Luciferase, at 2uM
Type: functional, HepG2
Details: tested at 2 uM

Structure (SMILES) | INHIBITION [%]
Cc1noc(C(C)C)c1C(=O)NCc1ccc2c(c1)OCCO2 | 56.02
CC(C)C1CN(C(=O)Nc2cnn(CC(F)F)c2)CCO1 (configuration not stated) | -5.66
CCc1cc(NCC(O)CN2CCCCC2)n2ncnc2n1 (configuration not stated) | 16.01
COc1cc(N2CCC3(CCCN(C(=O)c4cnccn4)C3)C2)ncn1 (configuration not stated) | -42.01
Cc1cc(CS(=O)(=O)c2ccccc2)no1 | 58.69
c1csc(-c2nc(CN3CCOC(Cn4cncn4)C3)cs2)c1 (configuration not stated) | 66.97
CC(Cc1ccccc1F)NC(=O)CCC1=NC(=C2N=CN=N2)NO1 (configuration not stated) | 24.12
Cc1cc2c(N)nc(=O)n(CC(=O)Nc3cccc(Cl)c3)c2s1 | 6.05
Cn1cc(CN2CC[C@H]3O[C@@H](C(=O)NC4CC4)CC[C@H]32)cn1 | -43.66
Cc1ccc2[nH]c(=O)c(CNCCCN3CCOCC3)cc2c1 | 22.39
CCS(=O)(=O)Cc1nc(-c2cnn3c(C)cc(C)nc23)no1 | -9.94
O=C(NC1CC1)c1cc(NC(=O)N2CCCC2)ccc1Cl | 31.51
CC(=O)N1CCN(C(=O)c2ccc3ccn(C)c3c2)CC1 | -58.53
CCN1CCCc2cc(CN3CCc4c(nc(C)[nH]c4=O)C3)ccc21 | -9.49
CN(CC(=O)NCCC#N)C(c1ccccc1)c1ccc(F)cc1 (configuration not stated) | 13.11
O=S(=O)(NCCCn1cncn1)c1ccc2c(c1)CCO2 | -9.13
CC(C)c1nc(CSc2nnc(C3CC3)n2CC(N)=O)no1 | 53.55
C[C@H](c1ccc(F)cc1)n1c(C2CCC2)n[nH]c1=O | 38.67
CCCN1CCC(c2cc(CCOc3ccc(C(F)(F)F)cc3)[nH]n2)C1 (configuration not stated) | 27.53
Cc1nnc(NC(=O)NCc2ccnc(N(C)C)c2)s1 | 29.71
CCC[C@@H]1CN(Cc2cc3c(cc2OC)OCCO3)C[C@H]1C(=O)O | 19.59
COCC(=O)N1CC[C@]2(O)CCN(Cc3ccsc3)C[C@@H]2C1 | 19.49
Cc1ccccc1C1CCCN(C(=O)c2c[nH]c(=O)c(Cl)c2)C1 (configuration not stated) | 23.16

Structure (SMILES) | INHIBITION [%]
CN1CCN(C(=O)Cc2cccc(F)c2)Cc2cccnc21 | 26.09
CC(C)(C)NC(=O)CNc1ncc(Br)cn1 | -20.72
Cc1noc(-c2ccc(N3CCCC(C(N)=O)C3)nc2)n1 (configuration not stated) | 22.86
c1ccc(C2CCCCN2Cc2nc(-c3cnccn3)no2)nc1 (configuration not stated) | 6.92
COc1ccc(C)cc1CN1CCN(Cc2nccn2C)C(C)C1 (configuration not stated) | 50.61
Cc1nc(C)n(CC2CCCN2CCCOc2ccc(F)cc2)n1 (configuration not stated) | -8.1
Cc1ccc(CN2CCOCC2)cc1NCc1ccsc1 | 52.85
CCN(C(=O)Nc1nccs1)C(C)c1cccc(O)c1 (configuration not stated) | -81.27
CNC(=O)COC1COC2(CCN(c3ccc(C)nn3)CC2)C1 (configuration not stated) | -37.31
CC1(C)CNC(=O)c2nc(C3CCCN(C(=O)C4CC4)C3)[nH]c2C1 (configuration not stated) | 73.68
CC(C)c1nn(C)c(N(C)C)c1CNCc1ccnn1C | 32.93
Cn1ncc2c1C(COCC1CC1)CN(C(=O)Cc1ccsc1)C2 (configuration not stated) | 22.16
COCC(=O)N1CCN(S(=O)(=O)c2ccccc2)[C@H]2CS(=O)(=O)C[C@H]21 | 15.75
Cc1ccc(CN(C(=O)NCC2CCS(=O)(=O)C2)C2CC2)o1 (configuration not stated) | 26.39
CCOc1cncc(N2CCN(c3ccccc3O)CC2)n1 | 22.75
CC(=O)N[C@H]1CCO[C@@H](c2cccc(NC(=O)Cc3ccccc3)c2)C1 | 0.93
Cc1ccc(N2CC[C@H]3O[C@@H](C(=O)N4CCCO4)CC[C@H]32)nn1 | -28.58
O=C(CN1CCC(c2cccc(F)c2)C1)NCc1ccco1 (configuration not stated) | 51.21
COc1cccc(C2c3c(n[nH]c3C)N=C3COC(=O)C32)c1OC (configuration not stated) | -35.07
NC(=O)C1CN(C(=O)NCC2(c3ccc(F)cc3)CCC2)CCO1 (configuration not stated) | -14.79
COCCN1CCN(Cc2coc(-c3ccccc3Cl)n2)CC1 | 11.9
CC(C)(C)c1n[nH]cc1CNCC1CCN(C2CC2)C1 (configuration not stated) | 10.43
c1cnc(N2CC3(CCN(Cc4cccnc4)C3)C2)nc1 | 52.91

Structure (SMILES) | INHIBITION [%]
Cn1ncc2c1CCCC2NCc1cccc(F)c1 (configuration not stated) | -33.95
CN(C)CC(=O)N1CCOCC(Cc2ccccn2)C1 (configuration not stated) | 54.44
COCC1c2nnn(CC3CC3)c2CCN1C(=O)c1cnccn1 (configuration not stated) | 1.92
O=C1NC2(CCN(C(=O)c3ccccc3)CC2)CC1c1cccnc1 (configuration not stated) | -51.9
CCS(=O)(=O)CCN1CCC(N(C)Cc2ncc(C)o2)C1 (configuration not stated) | 31.55
O=C(NCCn1cccn1)c1ccn(-c2cccc(F)c2)n1 | 64.16
Cc1cnc(CNC(=O)[C@@]23CCO[C@@H]2CCN(c2ncccn2)C3)cn1 | 4.08
COCCCN1CC2(CCN(C(=O)c3ccc(=O)n(C)c3)CC2)CC1=O | 44.23
COCC(=O)N1C[C@H]2CNC[C@@]2(C(=O)NCc2c(C)noc2C)C1 | 1.8
COc1ccc(CN2CCC3(CC2)CCN(CC2CC2)C3=O)cc1 | -0.64
Cn1cccc1CN(C(=O)CC(CC(=O)O)c1cccs1)C1CC1 (configuration not stated) | 81.52
CCS(=O)(=O)c1ccc2oc([C@H]3CCN(Cc4cccnc4)C3)nc2c1 | 16.12
CCOc1c(Br)cc(CNCCc2nnc3n2CCCCC3)cc1OC | 23.16
Cc1nc(CN2CC(Cc3ccccc3)CC2=O)no1 (configuration not stated) | -12.68
CCC(=O)Nc1ccc(F)c(S(=O)(=O)NC(C)(C)C)c1 | 57.75
O=C(COC[C@@]12CCC[C@@H]1CN(C1CCCC1)C2)N1CCCC1 | -9.14
COC(=O)c1ccc(C(=O)NS(=O)(=O)c2cncc(Br)c2)cc1 | -8.83
Cn1cc(CN2CCCC23CCN(C(=O)c2cccn2C)CC3)cn1 | 1.42
CCN(C(=O)NCc1cccnc1N(C)C)C(C)c1cccnc1 (configuration not stated) | 57.75
Cc1cc(C)cc(CNCCS(=O)(=O)N2CCOCC2)c1 | -6.33
Cc1csc(CNC(=O)NCC(O)c2ccc(F)cc2F)n1 (configuration not stated) | -41.67
